In PubChem BioAssay one finds z-score data, which are given here for 21 molecules.

A short description of experiment [1]: A549 cell viability effects, profiling panel, calcein-AM fluorescence, 48 h, basal (AID 1162). The following applies: higher = more signal.
The nature of experiment [2]: adipocyte viability effects, profiling panel, cell-based, 3T3-L1 adipocytes, calcein-AM fluorescence, 48 h, basal (AID 1163). The following applies: 3T3-L1 adipocytes viability, higher = more signal.
A short description of experiment [3]: HepG2 cell viability effects, profiling panel, calcein-AM fluorescence, 48 h, basal (AID 1164). The following applies: higher = more signal.
A short description of experiment [4]: MM1S cell viability effects, profiling panel, calcein-AM fluorescence, 48 h, basal (AID 1165).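 Note: viability of MM1S multiple myeloma cells under basal unstimulated conditions.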 As to conditions: higher = more signal.
Experiment [5] in a line: basal RPMI8226 viability, no added stimulus, profiling panel, cell-based, calcein-AM fluorescence, 48 h, PK04 Diversity Set (AID 1166).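 Note: cells grown under basal conditions without added stimulus.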 As to conditions: RPMI8226 myeloma viability, higher = more signal.
Experiment [6] is described as follows: basal HepG2 mitochondrial membrane potential changes, profiling panel, cell-based, JC-1 fluorescence, 24 h, 100 nL compound (AID 1167). The following applies: higher = more signal.
Experiment [7] in a line: basal 3T3-L1 adipocyte mitochondrial potential changes, profiling panel, cell-based, JC-1 fluorescence, 3T3-L1 adipocytes, 24 h, 100 nL compound (AID 1168). The following applies: JC-1 mitochondrial fluorescence, higher = more signal, called active from +8 up or from −8 down.
Experiment [8] in a line: basal RPMI8226 mitochondrial membrane potential changes, profiling panel, cell-based, JC-1 fluorescence, 24 h, 100 nL compound (AID 1169). The following applies: RPMI8226 myeloma, JC-1 mitochondrial potential fluorescence, higher = more signal.
Experiment [9] is described as follows: basal MM1S mitochondrial membrane potential changes, profiling panel, cell-based, JC-1 fluorescence, 24 h, 100 nL compound (AID 1170). As to conditions: higher = more signal.
A short description of experiment [10]: A549 lung cancer cell viability effects, profiling panel, resazurin fluorescence, 24 h, PK04 Diversity Set (AID 1171). The following applies: higher = more signal, called active from +8 up or from −8 down.

Calls of active or inactive are those of the source.
Note: test concentration not given here.

For the molecule `COCC(=C=CC[C@H](O)c1ccc(CO)o1)CCO`, the z-score is 0.0135 in experiment [1]; -0.651 in experiment [2]; 0.676 in experiment [3]; -0.558 in [4]; 0.368 in experiment [5]; -0.649 in experiment [6]. Moreover, the z-score in [7] was -0.0348 (inactive); in experiment [8] it was -0.495; in experiment [9], 0.363; in experiment [10] it was -0.0239 (inactive).

On to `COCC(=C=CC[C@H](O)c1ccccc1OCCO)C[C@H](O)c1ccccn1`, for which the z-score in experiment [1] was 1.12; in [2], 0.381; in experiment [3], 0.781; in [4], 0.943; in experiment [5], 0.139; in experiment [6], 1.01. Moreover, the z-score was -0.443 (inactive) in experiment [7], -0.471 in experiment [8], -1.09 in [9] and -0.0836 (inactive) in experiment [10].

With `C=CC[C@@]1(C(=O)NCCCOC)N=C(c2ccc(OCCCO)cc2)O[C@@H]1c1ccccc1N=[N+]=[N-]`, the z-score in experiment [1] was 1.42; in experiment [2] it was 0.0373; in experiment [3], -0.465; in [4], -1.06; in experiment [5] it was 0.241; in [6] it was 1.62. For the same molecule, the z-score is 0.863 (inactive) in experiment [7], -0.178 in experiment [8], -0.917 in experiment [9] and 0.2 (inactive) in experiment [10].

On to `C=C[C@@H](OC)[C@H](OC(=O)Nc1ccc(OC)cc1)c1ccc(O)c(F)c1`, for which the z-score in experiment [1] is -0.705; in experiment [2], 0.792; in experiment [3] it was -0.723; in experiment [4], -2.17; in [5], -2.47; in [6], -2.82. Further, the z-score is -1.1 (inactive) in experiment [7], -0.276 in experiment [8], -0.0233 in [9] and -0.0973 (inactive) in experiment [10].

Regarding `C=CCC(OC(C)=O)[C@@H]1[C@@H](N(Cc2ccc(-c3cccc(C(F)(F)F)c3)o2)C(=O)Cc2ccc(OC)cc2)c2cc(OCCCO)ccc2N1C(=O)c1ccc(-c2ccccc2)cc1` (stereo not given in full), the z-score was 0.095 in experiment [1]; 0.647 in [2]; 0.926 in [3]; -0.681 in experiment [4]; -1.93 in [5]; 3.55 in experiment [6]. The z-score was -0.645 (inactive) in experiment [7], 0.498 in [8], 0.504 in experiment [9] and -1.71 (inactive) in experiment [10].

For `CCOc1cc(C(O)C2C=CC3C(=O)NC(=O)C3N2Nc2ccc(Cl)cc2Cl)ccc1O` (stereo not given), the z-score in experiment [1] is -1.33; in experiment [2], -0.337; in experiment [3], -0.672; in experiment [4] it was -0.433; in experiment [5], -0.236; in [6] it was -1.19. Moreover, the z-score in [7] is -1.05 (inactive); in experiment [8], -0.76; in experiment [9], 0.172; in experiment [10], -0.873 (inactive).

Turning to `CS(=O)(=O)CCOC(=O)C1=CC(c2ccc(CO)cc2)=CC(C2CC2)N(Cc2sc3ccccc3c2Cl)C=C1C(=O)OCCS(C)(=O)=O` (stereo not given), the z-score in experiment [1] is -0.852; in experiment [2], -0.716; in experiment [3], 0.0312; in [4] it was -3.29; in [5], -2.92; in experiment [6], 0.424. The z-score was 0.662 (inactive) in experiment [7], -0.943 in [8], -1.87 in [9] and -1.05 (inactive) in experiment [10].

As for `CCCCCC1=C2CNC(C)(C(=O)OC)C=C2C(C)C1=O` (stereo not given), the z-score in experiment [1] is -1.23; in [2] it was -0.0708; in [3], -1.29; in experiment [4], -0.865; in experiment [5], -0.467; in experiment [6], -1.71. The z-score in experiment [7] is -1.22 (inactive); in experiment [8], 0.782; in experiment [9], -0.362; in [10], -0.722 (inactive).

With `O=C1C2C=CC(C(O)c3ccco3)N(Nc3ccccc3F)C2C(=O)N1c1ccccc1` (stereo not given), the z-score in [1] is -0.356; in experiment [2] it was -0.912; in experiment [3], -0.0718; in [4], -0.142; in experiment [5] it was 0.243; in [6], -1.27. Also, the z-score in experiment [7] is -0.346 (inactive); in experiment [8], -0.201; in experiment [9], 0.128; in experiment [10], 0.279 (inactive).

On to `COc1ccc(CCNC(=O)[C@@H]2c3ccccc3C(=O)N(C3CCCCC3)[C@H]2c2ccc(CO)cc2)cc1`, for which the z-score was 1.19 in experiment [1]; 1.1 in [2]; 0.383 in experiment [3]; 0.05 in experiment [4]; -0.746 in experiment [5]; 1.83 in experiment [6]. The z-score in experiment [7] is -0.053 (inactive); in experiment [8] it was -0.726; in experiment [9] it was 0.337; in experiment [10] it was 0.332 (inactive).

Regarding `Cc1ccc(F)cc1S(=O)(=O)N[C@@H]1CCN(Cc2ccc(Br)cc2)C1`, the z-score in experiment [1] was -0.0023; in experiment [2], -1.01; in experiment [3] it was -0.65; in experiment [4], -1.24; in experiment [5], -1.29; in experiment [6] it was 0.261. The z-score in [7] is 0.0995 (inactive); in experiment [8], -0.645; in [9] it was -0.555; in experiment [10] it was 0.728 (inactive).

On to `CO[C@H]1O[C@H](CO)[C@@H](OC(=O)Nc2ccc(Br)cc2)[C@@H]2OC(=O)[C@@H](Cc3ccccc3)C/C=C/C[C@H](Cc3ccccc3)C(=O)O[C@@H]12`, for which the z-score in experiment [1] is 0.468; in [2], 0.424; in [3] it was -1.35; in experiment [4] it was -1.41; in [5] it was -3.32; in experiment [6], 0.125. Also, the z-score is 2.12 (inactive) in experiment [7], -1.19 in [8], -0.241 in experiment [9] and -3.17 (inactive) in experiment [10].

As for `C#CCN(Cc1ccccc1Br)[C@H](/C=C/c1ccccc1)[C@@H](O)Cc1ccccc1`, the z-score in experiment [1] is -0.892; in experiment [2], -0.566; in experiment [3] it was -1.54; in [4], -1.63; in experiment [5] it was -3.89; in experiment [6], -2.68. For the same molecule, the z-score is -0.694 (inactive) in experiment [7], -0.538 in experiment [8], 0.42 in [9] and 2.3 (inactive) in [10].

Take `C=CCNC(=O)[C@@H]1[C@H]2C(=O)O[C@H](c3ccccc3)[C@H](c3ccccc3)N2[C@H](c2ccc(O)cc2)[C@@]12C(=O)N(C(=O)OCCOC)c1ccc(C#CC3=CCCCC3)cc12`: the z-score was 0.145 in [1]; 0.725 in experiment [2]; 0.423 in [3]; -2.13 in experiment [4]; -3.66 in [5]; -1.9 in experiment [6]. Also, the z-score was 0.889 (inactive) in experiment [7], -0.825 in [8], -0.627 in experiment [9] and -0.966 (inactive) in experiment [10].

As for `CCOC(=O)[C@@H]1CCCCN1C(=O)C(=O)OC`, the z-score in experiment [1] is -0.856; in experiment [2] it was -0.116; in experiment [3] it was 0.0129; in experiment [4], 0.143; in experiment [5], 0.13; in experiment [6] it was -0.684. Besides, the z-score is -0.603 (inactive) in [7], -0.0109 in experiment [8], 0.0743 in [9] and -0.599 (inactive) in experiment [10].

For `CCCC1(C(=O)OC)C=C2C(=C(C)C(=O)C2C)CN1` (stereo not given), the z-score in experiment [1] was -1.48; in experiment [2], -1.07; in experiment [3] it was -0.806; in experiment [4] it was -0.44; in [5], -1.03; in experiment [6], -1.96. Moreover, the z-score was -1.16 (inactive) in experiment [7], -0.0212 in experiment [8], -0.974 in [9] and -0.727 (inactive) in experiment [10].

Take `CCCCCN1CC=CC23O[C@@H]4/C=C\CCC(C)OC(=O)C4[C@H]2C(=O)N(C(CO)C(C)C)[C@@H]3C1=O` (stereo not given in full): the z-score in experiment [1] is -0.588; in [2], 0.214; in [3], -0.272; in [4], 1.82; in experiment [5], 0.216; in [6], -0.224. Moreover, the z-score in [7] was -0.0517 (inactive); in experiment [8] it was 0.699; in experiment [9], -0.577; in experiment [10], 0.829 (inactive).

As to `C=CCC(OC(C)=O)[C@@H]1[C@@H](N(Cc2cc3ccccc3o2)C(=O)Cc2ccc(F)cc2)c2cc(OCCCO)ccc2N1C(=O)Cc1ccc2ccccc2c1` (stereo not given in full), the z-score is 0.181 in experiment [1]; -0.136 in experiment [2]; 0.766 in experiment [3]; -0.082 in experiment [4]; -0.759 in experiment [5]; 1.22 in experiment [6]. Moreover, the z-score in experiment [7] was -0.683 (inactive); in experiment [8], -0.311; in [9], 1.19; in experiment [10], 0.0336 (inactive).

In the case of `COc1ccc([Si](C)(C)[C@@H]2[C@@H](CCO)O[C@]3(C(=O)N(Cc4ccccc4)c4ccc(N5CCOC5=O)cc43)[C@H]2C)cc1`, the z-score is -1.39 in experiment [1]; 1.67 in experiment [2]; -1.26 in experiment [3]; -2.34 in [4]; -3.44 in experiment [5]; -0.309 in experiment [6]. For the same molecule, the z-score was 0.168 (inactive) in experiment [7], -0.947 in experiment [8], -0.756 in experiment [9] and -1.94 (inactive) in experiment [10].

As to `CCOC(=O)C[C@H]1[C@H](OC(=O)c2ccc(C(=O)c3ccccc3)cc2)[C@@H](NC(=O)CC(C)C)c2cc(OCCCO)ccc2N1C(=O)c1ccccc1`, the z-score is -1.43 in experiment [1]; -0.408 in [2]; -0.0606 in experiment [3]; 0.0631 in experiment [4]; -1.11 in [5]; 1.49 in [6]. For the same molecule, the z-score in experiment [7] is 0.275 (inactive); in [8] it was 0.52; in experiment [9] it was 0.242; in experiment [10], 0.256 (inactive).

For the molecule `O=C(NCCN1CCOCC1)[C@@H]1c2ccccc2C(=O)N(Cc2ccccc2Cl)[C@H]1c1ccc(CO)cc1`, the z-score in [1] is 0.53; in [2] it was -0.249; in experiment [3], 1.15; in experiment [4], -0.142; in [5], 0.125; in [6], 3.16. In addition, the z-score in experiment [7] is 0.64 (inactive); in experiment [8], -0.695; in experiment [9], -0.408; in experiment [10] it was 0.59 (inactive).
